# Rows were chosen to be rich in hits. Some 7.3% of all compounds tested hit in one or more screens of this group.
# NPC1 promoter act = activators of NPC1 promoter; Huh7 NPC1 promoter luciferase reporter, 24 h; Potency, µM (highest dose often 9.22 µM), without a hit: top-dose activation, actives largely listed as activators; 320,000 tested, 2.4% active; AID 485313; further: % of control where 0% means no effect; nearly all actives have a fitted effect of over 60% in size
#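 In 1536-well qHTS, Huh7 cells harboring an NPC1 promoter–luciferase construct received compound for 24 h; activation was quantified by luminescence following luciferase reagent addition.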
# SMN2 splice enh = increases expression of the SMN2 splice variant; HEK293 SMN2-luciferase splicing reporter, luminescence, 30-36 h; Potency, µM (top dose mostly 46.1 µM), inactives show top-dose activity change, positive = activation, hits mostly activators; 210,000 tested, 2.8% active; AID 1458; further: % of control where 0% means no effect; nearly all actives have a fitted effect of over 55% in size
#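 qHTS luciferase splicing reporter: luminescence rises when SMN2 exon 7 is included in transfected HEK293 cells. Compound exposure lasted 30-36 h at 37C, with 4.5 mM final sodium butyrate as control, followed by a ONE-Glo read.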
# uPA generation = cell surface uPA generation inhibition. AID 540303. Potency, µM (titrated, usually from 38.3 µM), for inactives: top-dose activity change, negative = inhibition, actives largely listed as inhibitors. 330,000 tested, 0.31% active. cell surface uPA generation assay, qHTS; active means well fitted inhibition curve with a large enough effect; inconclusive means small, poorly fitted or top-dose-only effect; inactive means no such curve, though single readings can be large or run the other way; tested in mouse RAW 264.7 cells; further: on the % scale 0 is the no-effect control and ±100 the full control effect; nearly all actives have a fitted effect of over 55% in size
# ELG1 genotoxic = genotoxicity induction in ELG1-luciferase HEK293T cells; HEK293T ELG1-luciferase reporter, luminescence, 16 h; Potency, µM (highest dose often 46 µM), for the others: at the top dose activity change, positive = activation, most hits filed as activators; 330,000 tested, 1.3% active; AID 504466; further: % of control where 0% means no effect; nearly all actives have a fitted effect of over 60% in size
#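 Step 1: seed 2,000 HEK293T ELG1-luciferase cells per well. Step 2: add compound or DMSO, incubate 16 hr at 37 °C. Step 3: ONE-Glo, 30 min at room temperature, read luminescence.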
# FLuc modulator = counter-screen for miR-21 project: firefly luciferase inhibitors or activators; Potency, µM (titrated, usually from 57.5 µM), without a hit: at the highest dose activity change, negative = inhibition, actives largely listed as inhibitors; purified FLuc, Km substrates, luminescence inhibition; 360,000 tested, 6.9% active;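 further: plate controls were vehicle for no effect and reference inhibitor for full effect; nearly all actives have a fitted effect of over 55% in size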
# Target sequence (P08659 whole entry, looked up): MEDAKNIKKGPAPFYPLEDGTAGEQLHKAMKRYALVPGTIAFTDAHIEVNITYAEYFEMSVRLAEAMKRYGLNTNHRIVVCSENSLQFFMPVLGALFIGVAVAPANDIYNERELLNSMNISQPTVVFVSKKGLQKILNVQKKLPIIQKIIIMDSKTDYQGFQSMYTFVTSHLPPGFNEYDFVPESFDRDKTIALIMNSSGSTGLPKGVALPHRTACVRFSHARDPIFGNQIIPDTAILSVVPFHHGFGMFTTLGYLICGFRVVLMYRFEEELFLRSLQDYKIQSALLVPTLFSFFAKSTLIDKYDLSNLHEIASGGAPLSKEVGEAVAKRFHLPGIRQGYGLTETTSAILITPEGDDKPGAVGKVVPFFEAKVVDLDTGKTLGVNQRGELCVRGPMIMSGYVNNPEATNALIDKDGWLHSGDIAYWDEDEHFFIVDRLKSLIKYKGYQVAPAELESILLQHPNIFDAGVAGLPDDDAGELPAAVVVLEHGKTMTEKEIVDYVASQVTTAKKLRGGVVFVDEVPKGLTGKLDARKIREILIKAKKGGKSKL
#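 Purified P. pyralis luciferase, 10 nM final, with Km-level 10 uM D-luciferin and 10 uM ATP in 50 mM Tris acetate pH 7.5, 10 mM Mg acetate, 0.01% Tween-20, 0.05% BSA; 6-point qHTS titration about 60 µM downward; luminescence read.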
# Rab9 prom act = activates the Rab9 promoter; 320,000 tested, 2.8% active; Potency, µM (highest dose often 9.22 µM), inactives show at the highest dose activation, negative = inhibition, most hits filed as activators; Huh7 Rab9 promoter-luciferase reporter, luminescence, 24 h; further: % of control where 0% means no effect; nearly all actives have a fitted effect of over 60% in size
#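 Measured in stably transfected Huh7 cells bearing a Rab9 promoter–luciferase construct: 24 h compound treatment at 37 °C, followed by luminescence detection.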
# * marks the source's active call; other numbers are inactive results; ? = inconclusive; . = no result given; [ ] = remark or other dose. Unless noted, the call rests on the fitted dose curve; in most records, active means well fitted curve in the direction sought with a large enough effect; inconclusive means small, poorly fitted or top-dose-only effect, or another doubt; inactive means no such curve, though single readings can be large; an effect the other way counts as inactive or inconclusive. Potency means the concentration at half of the fitted maximal effect.
SMILES,NPC1 promoter act,SMN2 splice enh,uPA generation,ELG1 genotoxic,FLuc modulator,Rab9 prom act
CCC(NC(=O)c1ccccc1NC(=O)c1ccc(C)cc1)C(=O)O (stereo not drawn),10%,2%,.,?,13µM*,20%
COc1ccc(Cl)cc1NC(=O)c1ccc2c(c1)CCCN2S(C)(=O)=O,.,-7%,.,.,0%,.
Cc1ccccc1Nc1c(-c2c[nH]c3ccccc23)nc2ccccn12,.,22%,.,.,5%,.
Cc1nnsc1C(=O)N/N=C/c1ccc2ccccc2c1O,-18%,.,-10%,-8%,?,-28%
COc1ccc(Nc2nc(OC)nc(OC)n2)cc1,-5%,.,?,11%,-6%,11%
CC(C)CCNC(=O)c1cc(-c2ccc(Br)s2)nc2ccccc12,.,-3%,.,.,-15%,.
CCOc1ccc(-c2cc(C(=O)NCCCn3ccnc3)c3cc(Br)ccc3n2)cc1,1%,.,-11%,6%,5.4µM*,-2%
Cc1cc2cc3c(cc2nc1SCc1ccccn1)OCCO3,-4%,-11%[1.84 µM],6%,10%,?,?
CS(=O)(=O)c1ccc2nc(NC(=O)c3cccs3)sc2c1,0.4µM*,2.2µM*,?,0.92µM*,0.67µM*,0.4µM*
O=c1[nH]c(N/N=C/c2ccccc2)nc2ccccc12,3.2µM*,14µM*,.,2.3µM*,6µM*,2.2µM*
OC(CN1CCNCC1)Cn1c2ccc(Br)cc2c2cc(Br)ccc21 (stereo not drawn),.,-6%,.,.,.,.
CCOC(=O)c1[nH]c2ccc(F)cc2c1NC(=O)c1cc(OC)c(OC)c(OC)c1,0%,22µM*,-4%,1%,1%,8%
CCc1c(C)c2ccc3c(c2oc1=O)CN(Cc1ccccc1)CO3,.,.,.,.,-6%,.
Cc1nnc(SCC(=O)c2ccc(Br)cc2)s1,10%,-8%,-10%,-1%,17µM*,17%
O=C(CCCc1nc(-c2ccccc2)no1)Nc1cc(C(F)(F)F)cc(C(F)(F)F)c1,.,.,.,.,-13%,.
Cc1ccc(NC(=O)c2ccc3c(O)c(S(=O)(=O)c4ccccc4)c(=O)[nH]c3c2)cc1Cl,.,.,.,.,11µM*,.
C/C(=N\Nc1cccc([N+](=O)[O-])c1)c1cc2ccccc2o1,27%,24%,4%,?,-15%,?
O=C(Nc1ccccc1Cl)[C@H](CSCc1ccccc1)N1Cc2ccccc2C1=O,.,-1%,.,.,2%,.
Cc1ccc(-c2nnc(Nc3cccc(C(F)(F)F)c3)c3ccccc23)cc1S(=O)(=O)N1CCOCC1,.,.,.,.,-3%,.
O=C(NCCc1ccccc1)C(=O)NCC(c1ccc2c(c1)OCO2)N1CCOCC1 (stereo not drawn),.,.,.,.,0%,.
O=C(c1cc(-c2ccccc2Cl)on1)N1CCN(C(=O)c2ccco2)CC1,1%,5%,-4%,1%,19µM*,-3%
Cc1ccc(C2=NN3C(C2)c2ccccc2OC32C(=O)Nc3ccccc32)cc1 (stereo not drawn),2.5µM*,?,-7%,?,15µM*,?
COc1ccc(NC(=O)CN2C(=O)CSc3ccc(S(=O)(=O)N(C)C)cc32)cc1Cl,.,.,.,.,-12%,.
Cc1ccc(OCc2nc3ccccc3n2Cc2ccccc2Cl)cc1,.,-5%,.,.,?,.
Cc1cccc(OCCn2c(=O)sc3ccccc32)c1,?,13µM*,-4%,?,11µM*,2.8µM*
SMILES,NPC1 promoter act,SMN2 splice enh,uPA generation,ELG1 genotoxic,FLuc modulator,Rab9 prom act
O=C(COc1cccnc1[N+](=O)[O-])c1ccc(Cl)s1,4%,.,1%,0%,?,9%
Cc1cc(=O)[nH]c(N/N=C/c2cc(C)n(CC(F)(F)F)c2C)n1,-27%,.,0.25µM*,?,-11%,-26%
COc1cccc(CCc2nnc(CCC(=O)N3CCN(Cc4ccccn4)CC3)o2)c1,2%,.,-3%,0%,2%,5%
CCN(CC)C(=O)COc1ccc(/C=N/NC(=O)c2cc(-c3ccccc3OC)nc3ccccc23)cc1OC,.,.,7%,.,.,.
Cc1ccccc1C(=O)N/N=C/c1ccccn1,3.2µM*,11µM*,-8%,26µM*,8.5µM*,4µM*
CNc1sc(C(=O)c2ccccc2F)c(N)c1-c1nc2ccccc2s1,4µM*,?,-4%,?,8.5µM*,4.5µM*
c1ccc(-c2nc(C3CCCCC3)c3ccccc3n2)cc1,-3%,.,4%,-3%,4%,0%
Cc1nnc(SCc2cnc(-c3ccc(C(C)C)cc3)s2)n1C,1.6µM*,?,-1%,?,0.3µM*,2µM*
CC(=O)c1c(C)[nH]c(C(=O)Nc2ccc3c(c2)OCCO3)c1C,1.8µM*,5.6µM*,-7%,?,4.8µM*,1.3µM*
N/C(=N\OC(=O)COc1ccc(Cl)cc1Cl)c1cccnc1,25%,?,-8%,?,6µM*,4%
O=C1CC(c2nc(-c3ccc(Cl)cc3)no2)CN1c1ccc2c(c1)OCCO2 (stereo not drawn),.,.,.,.,-12%,.
C=CCn1c(C)cc(C(=O)CSc2ccc(NC(C)=O)cc2)c1C,0.5µM*,-51%,1%,?,17µM*,0.32µM*
Nc1ccc(C(=O)N2N=C(c3ccc(F)cc3)CC2(O)C(F)(F)F)cc1 (stereo not drawn),0%,.,-9%,2%,?,-3%
O=C(CCCOc1ccc(Cl)cc1)N1CCOCC1,-1%,18%,7%,?,-18%,-5%[1.84 µM]
CC(C)(C)OC(=O)N1CCC(c2c(C(=O)NCc3ccco3)cnn2-c2ccc(F)cc2F)CC1,.,.,.,.,2%,.
O=S(=O)(Nc1cccc(-c2ccc(N3CCCCC3)nn2)c1)c1cccs1,.,.,.,.,0.95µM*,.
O=C(Nc1ccc(Br)c2cccnc12)c1cccc2ccccc12,.,10%,.,.,0%,.
CN(C)c1ccc(/C=N/NC(=O)c2ccc3c(c2)OCCO3)cc1,?,.,?,?,4.8µM*,?
COC(c1ccccc1)c1nnc(CCC(=O)N(C)Cc2cccc(-n3cccn3)c2)o1 (stereo not drawn),4%,.,2%,?,15µM*,?
Cc1nc(C)c(-c2ccc(SCC(=O)Nc3cccc(C)c3C)nn2)s1,.,.,.,.,1%,.
Cc1ccc(C(=O)Nc2ccccc2C(=O)NC(Cc2ccccc2)C(=O)O)cc1 (stereo not drawn),14%,13%,-2%,13%,11µM*,24%
COc1cccc(NC(=O)C2CCC(CNS(=O)(=O)c3csc(C(N)=O)c3)CC2)c1 (stereo not drawn),.,.,.,.,-2%,.
Cc1cc(C)nc(N/N=C/c2ccccc2OCc2ccc(Br)cc2)n1,14%,13µM*,5%,-5%,?,15%
Nc1ccc2oc(-c3cccc4ccccc34)nc2c1,-2%,10%,-3%,8%,13µM*,8%
Cc1ccc2nc(NC(=O)CSCC(=O)OCC(=O)c3ccccc3)sc2c1,-21%,-26%,2%,4%,17µM*,-32%
CCCn1c(C)cc(C(=O)COc2ccc(C)nc2[N+](=O)[O-])c1C,4%,.,4%,14%,?,18%
CCN(CC)S(=O)(=O)c1ccc2c(c1)N(CC(=O)NCCN1CCOCC1)C(=O)CO2,-3%,.,13%,2%,1%,-2%
Cc1ccc2nc(-c3cccc(Br)c3)cc(C(=O)NCC3CCCO3)c2c1 (stereo not drawn),-5%,.,0%,-12%,?,3%

# High-throughput results (PubChem)
